The values below come from PubChem BioAssay.

SMILES strings stand for the structures. Calls of active or inactive are those of the source.

The nature of experiment [1]: optical density shifts of acrAB sulA E. coli – strain DRC41, OD650, 48 h, E. coli filamentation inducer project, primary screen (AID 1152).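 Note: E. coli MC1000 strain DRC41 lacking acrAB efflux pump and sulA.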 Particulars: higher = more signal, called active from +8 up or from −8 down.
Experiment [2] is described as follows: probe aLefty1 binding on compound microarray – biochemical, small-molecule microarray, 635/667 nm fluorescence, primary screen (AID 1153).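 Note: score merges spot fluorescence with signal-to-noise ratio from the scanned slide images.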 Particulars: higher = more signal.
Experiment [3] in a line: plasmodial surface anion channel blockers, osmotic lysis – cell-based, P. falciparum Indochina, OD700, 1 h, primary screen (AID 1154). Particulars: P. falciparum Indochina infected RBC osmotic lysis, higher = more signal, called active from +8 up or from −8 down.
A short description of experiment [4]: plasmodial surface anion channel blockers, osmotic lysis – cell-based, P. falciparum Indochina, OD700, 2 h, primary screen (AID 1155).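 Note: lysis reports solute entry through the parasite surface anion channel PSAC.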 Particulars: P. falciparum Indochina infected erythrocytes, higher = more signal, called active from +8 up or from −8 down.
The nature of experiment [5]: changes in parasitized red cell lysis, either direction – P. falciparum Indochina, OD700, 3 h, PSAC antagonist project, primary screen (AID 1156). Particulars: P. falciparum-infected erythrocytes, osmotic lysis, higher = more signal, called active from +8 up or from −8 down.
Experiment [6] is described as follows: plasmodial surface anion channel blockers, osmotic lysis – cell-based, P. falciparum Indochina, OD700, 18 h, primary screen (AID 1157). Particulars: P. falciparum Indochina infected erythrocytes, osmotic lysis OD700, 18 h; higher = more signal, called active from +8 up or from −8 down.
Experiment [7] is described as follows: S6 kinase pathway phospho-S6 level changes – cell-based, A549, cytoblot, luminescence, serum-stimulated, primary screen (AID 1158).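 Note: serum-stimulated A549 lung adenocarcinoma cells; signal is phosphorylated S6 detected by cytoblot immunostaining with HRP secondary.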 Particulars: 5 h, higher = more signal.
Experiment [8] addresses NADPH oxidase 2 (Homo sapiens) (UniProt P04839). Briefly: compounds shifting NOX2 Amplex Red fluorescence – cell-based, HEK293-NOX2, PMA-stimulated, NOX inhibitor project, primary screen (AID 1159). Note: test concentration not given here. Particulars: 45 min, higher = more signal, called active from +8 up or from −8 down.
Experiment [9] addresses NADPH oxidase 4 (Homo sapiens) (UniProt Q9NPH5). Briefly: compounds shifting NOX4 Amplex Red fluorescence – cell-based, HEK293-NOX4, tetracycline-induced, NOX inhibitor project, primary screen (AID 1160). Particulars: HEK293-NOX4, Amplex Red H2O2 fluorescence, 45 min; higher = more signal, called active from +8 up or from −8 down.
Experiment [10] concerns the target NADPH oxidase 5 (Homo sapiens) (UniProt Q96PH1). In words: compounds shifting NOX5 Amplex Red fluorescence – cell-based, HEK293-NOX5, NOX inhibitor project, primary screen (AID 1161). Particulars: HEK293-NOX5, ionomycin, 45 min, higher = more signal.
A short description of experiment [11]: compound effects on lung adenocarcinoma cell viability – A549, calcein-AM fluorescence, 48 h, basal, profiling panel (AID 1162). Note: test concentration not given here. Particulars: higher = more signal.
Experiment [12] in a line: compound effects on differentiated 3T3-L1 adipocyte viability – cell-based, 3T3-L1 adipocytes, calcein-AM fluorescence, 48 h, basal, profiling panel (AID 1163). Note: test concentration not given here. Particulars: 3T3-L1 adipocytes viability, higher = more signal.
A short description of experiment [13]: compound effects on hepatocellular carcinoma cell viability – HepG2, calcein-AM fluorescence, 48 h, basal, profiling panel (AID 1164). Note: test concentration not given here. Particulars: higher = more signal.
The nature of experiment [14]: compound effects on multiple myeloma cell viability – MM1S, calcein-AM fluorescence, 48 h, basal, profiling panel (AID 1165).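 Note: viability of MM1S multiple myeloma cells under basal unstimulated conditions; test concentration not given here.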 Particulars: higher = more signal.
Experiment [15] can be described thus: calcein-AM signal in unstimulated myeloma cells – cell-based, calcein-AM fluorescence, 48 h, PK04 Diversity Set, profiling panel (AID 1166).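 Note: cells grown under basal conditions without added stimulus; test concentration not given here.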 Particulars: RPMI8226 myeloma viability, higher = more signal.
Experiment [16] is described as follows: JC-1 mitochondrial signal, unstimulated HepG2 cells – cell-based, JC-1 fluorescence, 24 h, 100 nL compound, profiling panel (AID 1167). Note: test concentration not given here. Particulars: HepG2 mitochondrial potential, higher = more signal.
A short description of experiment [17]: JC-1 mitochondrial signal, unstimulated adipocytes – cell-based, JC-1 fluorescence, 3T3-L1 adipocytes, 24 h, 100 nL compound, profiling panel (AID 1168). Note: test concentration not given here. Particulars: JC-1 mitochondrial fluorescence, higher = more signal, called active from +8 up or from −8 down.
The nature of experiment [18]: JC-1 mitochondrial signal, unstimulated myeloma cells – cell-based, JC-1 fluorescence, RPMI8226, 24 h, 100 nL compound, profiling panel (AID 1169). Note: test concentration not given here. Particulars: JC-1 mitochondrial potential fluorescence, higher = more signal.
Experiment [19] in a line: JC-1 mitochondrial signal, unstimulated MM1S myeloma – cell-based, JC-1 fluorescence, 24 h, 100 nL compound, profiling panel (AID 1170). Note: test concentration not given here. Particulars: MM1S mitochondrial potential, higher = more signal.
Experiment [20] can be described thus: resazurin metabolic signal in A549 cells – cell-based, resazurin fluorescence, 24 h, PK04 Diversity Set, profiling panel (AID 1171). Note: test concentration not given here. Particulars: A549 viability, higher = more signal, called active from +8 up or from −8 down.

Chain of NADPH oxidase 5 (Homo sapiens) (Q96PH1 whole entry, looked up): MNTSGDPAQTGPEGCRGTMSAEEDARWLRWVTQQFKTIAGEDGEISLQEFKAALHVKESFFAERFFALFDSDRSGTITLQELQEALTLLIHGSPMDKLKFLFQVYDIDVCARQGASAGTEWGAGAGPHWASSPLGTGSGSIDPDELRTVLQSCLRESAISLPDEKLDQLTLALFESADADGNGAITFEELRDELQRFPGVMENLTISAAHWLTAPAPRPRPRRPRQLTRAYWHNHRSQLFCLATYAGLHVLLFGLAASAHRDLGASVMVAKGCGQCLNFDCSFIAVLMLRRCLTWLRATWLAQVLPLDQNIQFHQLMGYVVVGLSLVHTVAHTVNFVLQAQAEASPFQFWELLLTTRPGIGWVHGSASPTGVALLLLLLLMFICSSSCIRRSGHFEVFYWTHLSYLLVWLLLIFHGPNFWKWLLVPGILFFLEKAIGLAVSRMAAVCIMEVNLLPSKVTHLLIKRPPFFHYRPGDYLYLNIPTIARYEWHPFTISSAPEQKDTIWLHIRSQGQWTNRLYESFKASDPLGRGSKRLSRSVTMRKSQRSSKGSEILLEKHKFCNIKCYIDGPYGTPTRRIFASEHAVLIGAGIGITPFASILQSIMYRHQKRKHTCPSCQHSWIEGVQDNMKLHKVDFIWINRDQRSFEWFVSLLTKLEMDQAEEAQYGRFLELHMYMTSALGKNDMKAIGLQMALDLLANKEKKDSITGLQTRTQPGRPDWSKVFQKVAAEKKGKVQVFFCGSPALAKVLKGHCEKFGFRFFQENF
Chain of NADPH oxidase 4 (Homo sapiens) (Q9NPH5 whole entry, looked up): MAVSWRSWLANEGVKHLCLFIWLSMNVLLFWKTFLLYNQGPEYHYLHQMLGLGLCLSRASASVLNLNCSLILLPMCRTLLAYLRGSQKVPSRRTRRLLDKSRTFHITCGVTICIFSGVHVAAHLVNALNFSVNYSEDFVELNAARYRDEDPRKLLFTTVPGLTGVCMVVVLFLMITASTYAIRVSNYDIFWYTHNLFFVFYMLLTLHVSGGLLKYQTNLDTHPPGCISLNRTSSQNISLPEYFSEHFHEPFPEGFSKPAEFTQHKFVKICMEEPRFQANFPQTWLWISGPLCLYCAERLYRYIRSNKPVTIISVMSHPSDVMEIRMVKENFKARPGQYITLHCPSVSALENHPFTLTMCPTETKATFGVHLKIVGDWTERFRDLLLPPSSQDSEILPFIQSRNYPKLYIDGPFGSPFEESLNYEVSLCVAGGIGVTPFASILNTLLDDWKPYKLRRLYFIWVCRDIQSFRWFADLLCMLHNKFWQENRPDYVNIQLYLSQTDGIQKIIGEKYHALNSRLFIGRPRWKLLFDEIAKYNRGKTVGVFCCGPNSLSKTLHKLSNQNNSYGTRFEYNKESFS
Chain of NADPH oxidase 2 (Homo sapiens) (P04839 whole entry, looked up): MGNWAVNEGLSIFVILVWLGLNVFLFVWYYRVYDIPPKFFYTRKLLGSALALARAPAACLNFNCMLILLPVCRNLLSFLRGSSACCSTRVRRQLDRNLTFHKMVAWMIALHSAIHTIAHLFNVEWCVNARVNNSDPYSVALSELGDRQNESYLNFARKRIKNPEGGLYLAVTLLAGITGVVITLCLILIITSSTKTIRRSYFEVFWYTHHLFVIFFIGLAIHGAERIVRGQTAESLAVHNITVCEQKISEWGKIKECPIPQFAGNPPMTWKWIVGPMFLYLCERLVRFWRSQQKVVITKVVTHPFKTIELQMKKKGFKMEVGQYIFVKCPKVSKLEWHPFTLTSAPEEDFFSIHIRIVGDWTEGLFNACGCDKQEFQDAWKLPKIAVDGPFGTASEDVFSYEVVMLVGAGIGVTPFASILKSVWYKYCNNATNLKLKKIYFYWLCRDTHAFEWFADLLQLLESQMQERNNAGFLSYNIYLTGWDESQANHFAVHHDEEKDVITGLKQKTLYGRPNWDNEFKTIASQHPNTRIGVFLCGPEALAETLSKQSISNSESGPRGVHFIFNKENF

Consider `CCOC(=O)[C@H](CC(C)C)NC(=O)CCC1CC(OC(=O)NCc2ccc3c(c2)OCO3)CC2(CCCC(COC(=O)NCCCN3CCCC3=O)O2)O1` (stereo not given in full), for which the z-score in experiment [1] was 0.015 (inactive); in experiment [3], 1.08 (inactive); in experiment [4] it was 0.448 (inactive); in [5], -0.447 (inactive); in [6], 0.003 (inactive); in [7] it was 0.375. The z-score is 0.242 (inactive) in experiment [8]; 0.187 (inactive) in experiment [9]; 0.32 in experiment [10]; 0.526 in experiment [11]; -0.268 in experiment [12]; -0.106 in experiment [13]. Further, the z-score is -0.181 in experiment [14]; 0.514 in experiment [15]; 0.553 in [16]; 0.875 (inactive) in experiment [17]; -0.838 in experiment [18]; -0.328 in experiment [19]. Moreover, the z-score in experiment [20] is 0.142 (inactive). For the same compound, the composite z-score in [2] is 0.0004.
Regarding `O=C1[C@H]2[C@H]3[C@H](O)[C@H](O)CC(=NOCc4ccccc4)[C@H]3CC[C@H]2C(=O)N1Cc1ccc2c(c1)OCO2`, the z-score in experiment [1] is -1.06 (inactive); in experiment [3], 19.4 (active); in [4], 2.12 (inactive); in experiment [5], 0.686 (inactive); in experiment [6], 0.599 (inactive); in experiment [7] it was -0.702. The z-score was 0.414 (inactive) in experiment [8]; -0.0657 (inactive) in [9]; -2.61 in experiment [10]; 0.446 in experiment [11]; 0.717 in [12]; -1.25 in experiment [13]. Further, the z-score in experiment [14] was 0.424; in [15], -1.69; in experiment [16], 0.701; in experiment [17], -0.802 (inactive); in [18] it was 0.0189; in experiment [19], 0.349. Also, the z-score in [20] was 0.392 (inactive). The composite z-score in experiment [2] was -0.147.
As to `O=C1C2=CC[C@H]3C(=O)N(c4cccc(Oc5ccccc5)c4)C(=O)[C@H]3[C@H]2[C@H](O)[C@@H]2O[C@H]12`, the z-score in experiment [1] is -0.462 (inactive); in experiment [3], -0.0001 (inactive); in experiment [4] it was -0.295 (inactive); in experiment [5], -0.081 (inactive); in [6], 0.157 (inactive); in experiment [7], -0.194. Besides, the z-score was 0.042 (inactive) in experiment [8]; 0.605 (inactive) in experiment [9]; 0.4 in experiment [10]; -1.07 in experiment [11]; -0.0208 in experiment [12]; -3.98 in [13]. The z-score was -3.09 in experiment [14]; -3.84 in experiment [15]; -0.778 in experiment [16]; -0.298 (inactive) in experiment [17]; -1.05 in experiment [18]; -3.02 in experiment [19]. For the same compound, the z-score in experiment [20] was -1.35 (inactive). In experiment [2], this compound showed a composite z-score of -0.103.
Consider `COC(=O)[C@H](C)NC(=O)CCC1CC(OC(=O)NCc2cccc3ccccc23)CC2(CCCC(COC(=O)NCC(c3ccccc3)c3ccccc3)O2)O1` (stereo not given in full), for which the z-score in experiment [1] was 0.223 (inactive); in [3], -0.228 (inactive); in experiment [4], -0.0825 (inactive); in [5] it was -1.34 (inactive); in experiment [6], -0.242 (inactive); in experiment [7] it was 0.863. The z-score is -0.121 (inactive) in experiment [8]; 1.09 (inactive) in experiment [9]; 1.47 in experiment [10]; -0.101 in experiment [11]; -0.294 in [12]; -0.618 in experiment [13]. Also, the z-score is -3.41 in [14]; -1.22 in experiment [15]; 1.21 in experiment [16]; -0.0303 (inactive) in experiment [17]; -0.125 in experiment [18]; -0.493 in experiment [19]. In addition, in experiment [20], the z-score is 2.23 (inactive). In addition, the composite z-score in experiment [2] is -0.0562.
